# Results: the supplement of paper PMC3724861
# The entries come from a sample that favours hits as a whole. How many sequences the whole screen found active is unknown.
# Tested on: T1, Caupolican (Caup) homeodomain DNA-binding domain
# T1 sequence: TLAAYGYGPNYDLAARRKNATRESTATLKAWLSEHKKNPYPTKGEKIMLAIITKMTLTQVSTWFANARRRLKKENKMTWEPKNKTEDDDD
# Assay: PBM E-score (8-mer, recovered from the published 9-mer minima) (E-score (dimensionless, -0.5 to 0.5)); Drosophila protein; higher = stronger relative binding preference, active = 0.31 or more
# Summary of the method: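 An enrichment score, with higher meaning stronger, expresses relative binding preference for each short DNA word. The protein used was Caup's homeodomain DNA-binding domain (residues 214-303), produced by in vitro transcription and translation and tested at 100 nM on custom-designed protein binding microarrays. The 8-mer values were recovered from published 9-mer scores, each equal to the lower of its two constituent 8-mer scores.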
row,Sequence,PBM E-score
1,CTGTCGTA,0.124 (inactive)
2,AACACAAT,≥ 0.319 (active)
3,ATTCATGG,-0.039 (inactive)
4,TCAACAAA,0.157 (inactive)
5,ACATGATA,0.413 (active)
6,GGTAGCGA,-0.0452 (inactive)
7,CTATGTTC,0.31 (inactive)
8,AGCGTGTC,0.231 (inactive)
9,CAATTAGA,0.0523 (inactive)
10,AGATGATG,0.0748 (inactive)
11,CGTACATA,0.336 (active)
12,ACACGTCG,0.212 (inactive)
13,CTGTAAAG,0.0792 (inactive)
14,GCATTAGC,-0.144 (inactive)
15,CCGTGTTA,0.321 (active)
16,CACACCGA,0.0554 (inactive)
17,AGCGTTCG,-0.141 (inactive)
18,AGATCGGA,0.0416 (inactive)
19,TATTGTAA,0.275 (inactive)
20,GAATAACA,0.301 (inactive)
21,CGATGTGC,-0.0367 (inactive)
22,GCGGTGCC,-0.251 (inactive)
23,CTGTAACA,0.289 (inactive)
24,GAGCAACA,0.0811 (inactive)
25,CCATGTTA,0.406 (active)
26,CCGATGTA,0.159 (inactive)

row,Sequence,PBM E-score
1,TAGTAACA,≥ 0.316 (active)
2,TATATATA,0.216 (inactive)
3,CATTCCAC,-0.0122 (inactive)
4,ACCAACCC,-0.0241 (inactive)
5,GCAGTCCC,-0.194 (inactive)
6,CATGTGTA,0.308 (inactive)
7,AGGTTATG,0.044 (inactive)
8,ATGTTGAG,0.132 (inactive)
9,AACAAGTG,0.334 (active)
10,ACATGCTC,0.334 (active)
11,GGACAACA,0.336 (active)
12,AACAATGT,0.345 (active)
13,CATATGTA,0.334 (active)
14,GGCTTAGA,-0.112 (inactive)
15,ACAACAGG,0.192 (inactive)
16,TACATAGA,0.278 (inactive)
17,GTAAGGAA,0.0866 (inactive)
18,AATGACAC,0.277 (inactive)
19,AAACATTA,0.233 (inactive)
20,GCTTCCAC,-0.182 (inactive)
21,CTGGGCCA,-0.265 (inactive)
22,GCTCCAGC,-0.186 (inactive)
23,AAGACTAT,0.0648 (inactive)
24,AGATTAGG,0.00061 (inactive)
25,AACAAACA,0.338 (active)
26,GATGTCTA,0.23 (inactive)

row,Sequence,PBM E-score
1,CGTTAAGC,-0.0697 (inactive)
2,GTGGTTGA,0.0698 (inactive)
3,TGCATGAA,0.126 (inactive)
4,CAATGTTC,0.218 (inactive)
5,ACAAGTAA,0.331 (active)
6,AACAACCC,0.247 (inactive)
7,AACATACC,0.303 (inactive)
8,CCCGCTAA,-0.182 (inactive)
9,CGCTAGAA,-0.14 (inactive)
10,GAACAACA,0.292 (inactive)
11,CATCTGGG,-0.0619 (inactive)
12,GCCTTGCA,-0.0717 (inactive)
13,GTTGTTGA,0.321 (active)
14,CATGGATA,0.157 (inactive)
15,AGCTTGTG,-0.0301 (inactive)
16,CTATGTGC,0.0747 (inactive)
17,CATGTCAG,0.413 (active)
18,AAAGTTGG,0.0235 (inactive)
19,CTATTAAC,0.178 (inactive)
20,ATCATCCG,0.0593 (inactive)
21,CATGACTA,0.198 (inactive)
22,AGTACAAA,0.26 (inactive)
23,CATGTCGC,0.363 (active)
24,ATGTTACG,0.326 (active)
25,CTGTATCA,0.15 (inactive)
26,ACTACATA,0.35 (active)

row,Sequence,PBM E-score
1,AAAGATTT,-0.00222 (inactive)
2,GACATGTC,0.437 (active)
3,AGATTGGC,-0.0959 (inactive)
4,TCTTGTAA,0.371 (active)
5,AATACAGA,0.18 (inactive)
6,AAGTATCC,-0.0551 (inactive)
7,GCACGTCC,-0.0893 (inactive)
8,CTCTGTTA,0.107 (inactive)
9,AACAACAA,0.394 (active)
10,ACACCACA,0.262 (inactive)
11,AAGCCCCA,-0.232 (inactive)
12,ATAACAGA,0.171 (inactive)
13,ACAACACT,0.326 (active)
14,ATGACAGC,0.202 (inactive)
15,CTGGTAAC,0.115 (inactive)
16,CGGTTGTA,0.209 (inactive)
17,AGATCATC,0.12 (inactive)
18,GATGCATA,0.0414 (inactive)
19,ACCTACCT,-0.066 (inactive)
20,ACTGTTAA,0.0659 (inactive)
21,CACTTACA,0.243 (inactive)
22,GTTGAGTA,0.128 (inactive)
23,TAACAAAA,0.119 (inactive)
24,AGTTACCA,0.113 (inactive)
25,GGATCTCA,-0.137 (inactive)
26,AAGGTGGA,-0.0864 (inactive)

row,Sequence,PBM E-score
1,GTTACATA,0.365 (active)
2,TCTGTACA,0.281 (inactive)
3,GCAACGCC,-0.0458 (inactive)
4,AATTAAGG,0.0103 (inactive)
5,GCTACATA,0.248 (inactive)
6,CATGTTAA,0.446 (active)
7,AACATGTG,0.402 (active)
8,CTGACACA,0.2 (inactive)
9,AGTGACAT,0.354 (active)
10,CTTGTAGA,0.248 (inactive)
11,AGGTTGTA,≥ 0.333 (active)
12,TCCGAGGA,-0.0519 (inactive)
13,AGTACACG,0.376 (active)
14,AGAACATC,0.235 (inactive)
15,AAAGTCGT,0.0643 (inactive)
16,ACATGTAG,0.476 (active)
17,ACGCAATC,-0.0194 (inactive)
18,GGGTACAA,0.242 (inactive)
19,GACGTGTA,0.344 (active)
20,GCAGGTTA,-0.0457 (inactive)
21,CGTTTTAC,0.0444 (inactive)
22,GCTAACAA,0.192 (inactive)
23,ACCGACTA,0.0195 (inactive)
24,CTCGACAC,0.105 (inactive)
25,GCTGTAAA,0.128 (inactive)
26,CCATACAC,0.105 (inactive)

row,Sequence,PBM E-score
1,ACAAAAAC,0.117 (inactive)
2,CTGAAACC,-0.0654 (inactive)
3,TCTTGGCA,-0.0494 (inactive)
4,AGCCTACT,-0.116 (inactive)
5,ACGATGTA,0.36 (active)
6,AGTCCGGG,-0.154 (inactive)
7,CAAGTTCA,0.0645 (inactive)
8,CGACTATC,-0.0393 (inactive)
9,AGTGACAC,0.198 (inactive)
10,ATGAGCGA,-0.0133 (inactive)
11,AAGTAATA,0.134 (inactive)
12,GTACCGTA,0.0122 (inactive)
13,CATGACAC,0.363 (active)
14,CGGTGAAA,-0.001 (inactive)
15,CGGTGTTA,0.179 (inactive)
16,GCATGATA,0.159 (inactive)
17,AATGTGTG,0.142 (inactive)
18,GCGAGAGA,-0.0945 (inactive)
19,CACCCACG,-0.151 (inactive)
20,ACACGGTG,0.307 (inactive)
21,TAGCACAA,0.0785 (inactive)
22,CCAAAAAG,-0.00726 (inactive)
23,ATATATGG,0.127 (inactive)
24,ACCCCGAA,-0.106 (inactive)
25,AGCGACAG,0.105 (inactive)
26,GAATGTCA,0.169 (inactive)

row,Sequence,PBM E-score
1,AGAAGATC,-0.0662 (inactive)
2,GACATTTA,0.177 (inactive)
3,AATGTAGG,0.116 (inactive)
4,ATCGGTAC,0.0373 (inactive)
5,CAGCACGG,-0.0332 (inactive)
6,GTTAACAA,0.296 (inactive)
7,AATTTACA,0.328 (active)
8,GTTAAAGA,0.0986 (inactive)
9,AAGGTCAA,0.00315 (inactive)
10,GTCATGCA,0.111 (inactive)
11,ATTAACAA,0.342 (active)
12,CGCCCATA,-0.126 (inactive)
13,CTTACACA,0.201 (inactive)
14,TGACACAA,0.259 (inactive)
15,AGACGGAC,-0.0361 (inactive)
16,ACAAATCC,0.179 (inactive)
17,ATATACAA,≥ 0.355 (active)
18,AACCTTAA,-0.0003 (inactive)
19,AATATTTC,0.0671 (inactive)
20,ATGTTAGC,0.314 (active)
21,AAGTAGTA,0.186 (inactive)
22,AATATGTC,0.297 (inactive)
23,ACGTGTGA,0.155 (inactive)
24,CGCATGAC,-0.0417 (inactive)
25,ATCCAGAC,-0.00977 (inactive)
26,ACGTGTAG,0.321 (active)

row,Sequence,PBM E-score
1,ACTACAAA,0.256 (inactive)
2,CGGGACTC,-0.204 (inactive)
3,CATGTAGC,0.332 (active)
4,GCGTGTAC,0.367 (active)
5,CTATGTAA,0.338 (active)
6,ATTCGGAA,0.0171 (inactive)
7,AGTACATC,0.342 (active)
8,AAATGACG,0.171 (inactive)
9,ACAACCAG,0.249 (inactive)
10,ATGTATGG,0.157 (inactive)
11,GGATCGCA,0.00822 (inactive)
12,AGACCCGA,-0.108 (inactive)
13,AAATTACA,0.329 (active)
14,CTTATGTC,0.224 (inactive)
15,GAGTTATC,0.0344 (inactive)
16,ACAAGAAG,0.183 (inactive)
17,ATGTATAG,0.276 (inactive)
18,ACCTTAAA,-0.0366 (inactive)
19,GACAAGCC,0.212 (inactive)
20,TTGTACAA,≥ 0.44 (active)
21,AAAGAAGC,-0.0635 (inactive)
22,ATTACAGC,0.128 (inactive)
23,ACGGATCG,0.00507 (inactive)
24,ATGTTATG,0.338 (active)
25,GACTTCGA,-0.0675 (inactive)
26,TACAGAAA,0.17 (inactive)

row,Sequence,PBM E-score
1,CCGATAAC,0.0305 (inactive)
2,GCGTTATA,-0.0159 (inactive)
3,TTAAACAA,0.23 (inactive)
4,GTGTTGCA,0.184 (inactive)
5,ACATAAAT,0.318 (active)
6,GGGATTGA,-0.0471 (inactive)
7,AACAACCT,0.243 (inactive)
8,TACAAGGA,0.352 (active)
9,CGACATGC,0.386 (active)
10,AGCATGAG,0.104 (inactive)
11,CCGCGGCA,-0.192 (inactive)
12,ATTGTAAA,0.246 (inactive)
13,ACACCAGT,0.101 (inactive)
14,AGGACCTG,-0.102 (inactive)
15,CGGTGTCA,0.193 (inactive)
16,GAAAAAGA,-0.0311 (inactive)
17,CGGCTATC,-0.134 (inactive)
18,CTCTAGGC,-0.16 (inactive)
19,GCGATCGA,0.0192 (inactive)
20,CGTTTGCC,-0.0961 (inactive)
21,ACCATGCA,0.0966 (inactive)
